Our source for the Potency values is PubChem BioAssay (NCATS).

Where “and” joins values, the source holds several entries; their conditions need not be identical. Identical values can stand only once. Inconclusive results are not listed. Where a call stands in place of a potency, no number is given. Calls of active or inactive are those of the source. Calls come from the whole dose curve; as a rule, active = well fitted curve in the direction sought with a large enough effect; inconclusive = small, poorly fitted or top-dose-only effect, or another doubt; inactive = no such curve, though single readings can be large; an effect the other way counts as inactive or inconclusive.

A short description of the first test: qHTS of pediatric cancer cell lines to identify multiple opportunities for drug repurposing: Primary screen for MG 63 (6-TG R) cells (AID 1347105). Note: nearly all actives have a fitted effect of over 50% in size. Note: potency is the fitted concentration of half-maximal effect. Conditions: MG 63 (6-TG R) viability, CellTiter-Glo, 48 h; series mostly up to 46 µM. The method in brief:
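Cells plated at 500-1,000/well in growth medium, compounds added after 5 h. MIPE tested at 11 points (from 0.78 nM), NPC at 8 points (from 0.59 nM). CellTiter-Glo luminescence after 48 h; concentration-response curves from primary screen.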
On the technique in general: qHTS replaces the single test concentration by a dilution series.
`NN=C(N)N`: the Potency entry is “inactive”.
Still for that read-out and setting: the same measure for `CN1CCN(C(=O)O[C@H]2c3nccnc3C(=O)N2c2ccc(Cl)cn2)CC1`: “inactive”; for `CC1NCCOC1c1ccccc1` (stereo unspecified): “inactive”.
On the same count and under the same terms, with `CC(C)=CC1C(C(=O)OCc2cccc(Oc3ccccc3)c2)C1(C)C` (stereo unspecified) the entry was “inactive”; with `NCCc1cc(O)c(O)cc1O`, “inactive”; with `CCN(CC)C(=O)N[C@@H]1C=C2c3cccc4[nH]cc(c34)C[C@@H]2N(C)C1`, “inactive”.
Still for that read-out and setting: with `CCCC(C)(COC(N)=O)COC(=O)NC(C)C` (stereo unspecified) the entry was “inactive”.
In the case of `O=[N+]([O-])c1cc([As](=O)(O)O)ccc1O`, the Potency entry was “inactive”.
Take `COc1ccc(C(=O)c2c(C)n(CCN3CCOCC3)c3ccccc23)cc1`: the Potency entry was “inactive”.
Same read-out and setting: with `CCC(C(N)=O)N1CCCC1=O` (stereo unspecified) the entry was “inactive”.
Turning to `C=C1CC[C@@]2(O)[C@H]3Cc4ccc(O)c5c4[C@@]2(CCN3CC2CC2)[C@H]1O5`, the Potency entry is “inactive”.
Still for that read-out and setting: with `Nc1ccncc1` the entry was “inactive”; with `CC(C)NCC(O)c1ccccc1Cl` (stereo unspecified), “inactive”; with `CCCN1CCC[C@@H]2Cc3nc(N)ncc3C[C@H]21`, “inactive”.
As to `N[C@@H](Cc1ccc(N(CCCl)CCCl)cc1)C(=O)O`, the Potency was 16.8 µM (active) and 18.7 µM (active).
Same read-out and setting: the same measure for `CCCN1CCC[C@@H]2Cc3[nH]ncc3C[C@H]21`: “inactive”.
On to `CC(=O)[C@H]1CC[C@H]2[C@@H]3CC[C@H]4C[C@](C)(O)CC[C@]4(C)[C@H]3CC[C@]12C`, for which the Potency result was “inactive”.
The same measure, in the same setting: with `Oc1cc(Cl)ccc1Oc1ccc(Cl)cc1Cl` the figure was 24.8 µM (active); with `N[C@@H](Cc1ccc(Oc2cc(I)c(O)c(I)c2)c(I)c1)C(=O)O`, “inactive”.
As for `Clc1cccc(N2CCNCC2)c1`, the Potency entry is “inactive”.
With `C#CCN(C)[C@H](C)Cc1ccccc1`, the Potency result is “inactive”.
Take `CC(C)(C)NCC(O)c1cc(Cl)c(N)c(Cl)c1` (stereo unspecified): the Potency entry is “inactive”.
Turning to `CC[C@@H](CO)NC(=O)[C@@H]1C=C2c3cccc4[nH]cc(c34)C[C@H]2N(C)C1`, the Potency entry was “inactive”.
The same measure, in the same setting: with `NP(N)(=O)NC(=O)c1ccc(F)cc1` the entry was “inactive”.
On the same count and under the same terms, with `CCN(CC)CCOC(=O)C(O)(c1ccccc1)c1ccccc1` the entry was “inactive”.
As to `Cc1cccc(C)c1NC(=O)CN1CCCC1=O`, the Potency entry was “inactive”.
On the same count and under the same terms, with `N[C@@H]1C[C@H]1c1ccccc1` the entry was “inactive”; with `CC[N+](CC)(CC)CC`, “inactive”.
On the same count and under the same terms, with `Fc1ccc(C(OCCN2CCN(CCCc3ccccc3)CC2)c2ccc(F)cc2)cc1` the figure was 21.1 µM (active).
For the molecule `CCCC1CCCCN1` (stereo unspecified), the Potency result is “inactive”.
The same measure, in the same setting: with `C#CCOC(C(=O)OCCN(C)C)(c1ccccc1)c1ccccc1` the entry was “inactive”; with `CN(C)CCc1ccc(O)cc1`, “inactive”; with `CCN(C(C)=O)c1cccc(-c2ccnc3c(C#N)cnn23)c1`, “inactive”.
Still for that read-out and setting: with `CC(=O)Nc1cc([As](=O)(O)O)ccc1O` the entry was “inactive”; with `NCC1(CC(=O)O)CCCCC1`, “inactive”.

A short description of a further test: qHTS of pediatric cancer cell lines to identify multiple opportunities for drug repurposing: Primary screen for control Hh wild type fibroblast cells (AID 1347106).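 Note: a drop in luminescence marks cytotoxicity and a rise apparent proliferation; nearly all actives have a fitted effect of over 55% in size.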 Conditions: Hh wild-type fibroblast viability, CellTiter-Glo luminescence, 48 h; series mostly up to 46 µM. The method in brief:
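Cells (500-1,000/well) in growth media were settled 5 h at 37 degrees C, then given compounds for 48 h. Viability was read as CellTiter-Glo luminescence. Primary runs used MIPE at 11 points (0.78 nM-46 µM) and NPC at 8 points (0.59 nM-46 µM); follow-ups used 11 points.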
For `NN=C(N)N`, the Potency entry is “inactive”.
The same measure, in the same setting: with `CN1CCN(C(=O)O[C@H]2c3nccnc3C(=O)N2c2ccc(Cl)cn2)CC1` the entry was “inactive”.
`CC1NCCOC1c1ccccc1` (stereo unspecified): the Potency result was “inactive”.
On the same count and under the same terms, the same measure for `CC(C)=CC1C(C(=O)OCc2cccc(Oc3ccccc3)c2)C1(C)C` (stereo unspecified): “inactive”; for `NCCc1cc(O)c(O)cc1O`: “inactive”; for `CCN(CC)C(=O)N[C@@H]1C=C2c3cccc4[nH]cc(c34)C[C@@H]2N(C)C1`: “inactive”.
Regarding `CCCC(C)(COC(N)=O)COC(=O)NC(C)C` (stereo unspecified), the Potency result was “inactive”.
The same measure, in the same setting: with `O=[N+]([O-])c1cc([As](=O)(O)O)ccc1O` the entry was “inactive”; with `COc1ccc(C(=O)c2c(C)n(CCN3CCOCC3)c3ccccc23)cc1`, “inactive”; with `CCC(C(N)=O)N1CCCC1=O` (stereo unspecified), “inactive”.
Same read-out and setting: the same measure for `C=C1CC[C@@]2(O)[C@H]3Cc4ccc(O)c5c4[C@@]2(CCN3CC2CC2)[C@H]1O5`: “inactive”.
Same read-out and setting: with `Nc1ccncc1` the entry was “inactive”; with `CC(C)NCC(O)c1ccccc1Cl` (stereo unspecified), “inactive”; with `CCCN1CCC[C@@H]2Cc3nc(N)ncc3C[C@H]21`, “inactive”.
Consider `N[C@@H](Cc1ccc(N(CCCl)CCCl)cc1)C(=O)O`, for which the Potency result is “inactive”.
Same read-out and setting: the same measure for `CCCN1CCC[C@@H]2Cc3[nH]ncc3C[C@H]21`: “inactive”; for `CC(=O)[C@H]1CC[C@H]2[C@@H]3CC[C@H]4C[C@](C)(O)CC[C@]4(C)[C@H]3CC[C@]12C`: “inactive”; for `Oc1cc(Cl)ccc1Oc1ccc(Cl)cc1Cl`: “inactive”.
Still for that read-out and setting: with `N[C@@H](Cc1ccc(Oc2cc(I)c(O)c(I)c2)c(I)c1)C(=O)O` the entry was “inactive”; with `Clc1cccc(N2CCNCC2)c1`, “inactive”; with `C#CCN(C)[C@H](C)Cc1ccccc1`, “inactive”.
On the same count and under the same terms, the same measure for `CC(C)(C)NCC(O)c1cc(Cl)c(N)c(Cl)c1` (stereo unspecified): “inactive”; for `CC[C@@H](CO)NC(=O)[C@@H]1C=C2c3cccc4[nH]cc(c34)C[C@H]2N(C)C1`: “inactive”.
For `NP(N)(=O)NC(=O)c1ccc(F)cc1`, the Potency entry was “inactive”.
Same read-out and setting: with `CCN(CC)CCOC(=O)C(O)(c1ccccc1)c1ccccc1` the entry was “inactive”.
The same measure, in the same setting: the same measure for `Cc1cccc(C)c1NC(=O)CN1CCCC1=O`: “inactive”; for `CN1C(=S)CN=C(c2ccccc2)c2cc(Cl)ccc21`: “inactive”; for `N[C@@H]1C[C@H]1c1ccccc1`: “inactive”.
`CC[N+](CC)(CC)CC`: the Potency entry is “inactive”.
In the case of `Fc1ccc(C(OCCN2CCN(CCCc3ccccc3)CC2)c2ccc(F)cc2)cc1`, the Potency entry was “inactive”.
The same measure, in the same setting: the same measure for `CCCC1CCCCN1` (stereo unspecified): “inactive”; for `C#CCOC(C(=O)OCCN(C)C)(c1ccccc1)c1ccccc1`: “inactive”.
Still for that read-out and setting: with `CN(C)CCc1ccc(O)cc1` the entry was “inactive”; with `CCN(C(C)=O)c1cccc(-c2ccnc3c(C#N)cnn23)c1`, “inactive”.
On the same count and under the same terms, with `CC(=O)Nc1cc([As](=O)(O)O)ccc1O` the entry was “inactive”; with `NCC1(CC(=O)O)CCCCC1`, “inactive”.
